Inconclusive results are not listed. A number with no mark means an inactive call. The source made the active and inactive calls. Calls follow the shape of the dose curve; as a rule, active = well fitted inhibition curve with a large enough effect; inconclusive = small, poorly fitted or top-dose-only effect; inactive = no such curve, though single readings can be large or run the other way.
Experiment: qHTS Screen of the MIPE 4.0 Collection Against Ewings Sarcoma (TC71) (AID 1259253); also: nearly all actives have a fitted effect of over 40% in size;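 as to viability (% of DMSO): 100% = DMSO-treated cells and 0% = medium-only wells without cells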
Conditions: TC71 Ewing sarcoma viability, CellTiter-Glo, 48 h; series mostly up to 45.8 µM; viability (% of DMSO): at the top concentration
Source text: There is a large unmet medical need for treatments for Ewing sarcoma, a pediatric sarcoma. We sought to identify compounds that inhibited Ewing sarcoma cells in vitro with the goal to then test promising drugs in two drug combinations in vitro to look for synergistic drug combinations. Promising combinations would then proceed to additional validation, including in vivo testing.
Using the NCATS developed oncology compound library called the Mechanism of Interrogation Plate (MIPE), four Ewing sarcoma cell lines were evaluated (TC32, TC71, RDES, EW8). Compounds, in a 12-point titration series, were incubated with cells for 48 hours and the read out was cell viability (CellTiter-Glo from Promega). These initial experiments were used to select appropriate concentrations of each single agent for subsequent two-drug matrix combinations such that the concentrations in the matrices would span both activity and non-activity.
Cells, in the log phase of growth, were seeded in 5 uL of RPMI plus 5% FBS, […] L-glutamine, 100 U/ml penicillin and 100 ug/ml streptomycin into 1536-well solid-bottom white tissue culture treated Greiner Bio One Plates (789173-F) using a MultiDrop Combi (Thermofisher Scientific) dispenser and a small sterile cassette. One column was media alone to be used as a :"no cells" control. The plates were then covered with sterilized stainless steel gasketed lids from Kalypsys. After allowing cells to attach for 4 hours, 23 nL of test compound or control (negative control DMSO and positive control 9.2 uM Bortezomib-final) were added from a 1536-well polypropylene compound source plate to each well using a 1536 head pin tool from Kalypsys. Cells were then incubated for 48 hours at 37C, 95% relative humidity and 5% CO2. After 48 hours, plates were removed from the incubator and 3 uL of CellTiter-Glo (Promega) was added using an Aurora Flying Reagent Dispenser Bioraptor. Plates were incubated at room temperature for 10 minutes prior to reading the luminescence on the Viewlux (PerkinElmer). The relative luciferase units are used to calculate the percent activity using the activity of DMSO in the cells and no cells columns for normalization of no inhibition and full inhibition respectively.
Potency is read from the fitted curve at half-maximal effect.

SMILES | Potency | viability (% of DMSO)
COc1ccc(Cc2nccc3cc(OC)c(OC)cc23)cc1OC | 18.7 µM (active) | 
Oc1ccc(C2=Cc3ccc(O)cc3OC2)cc1 | 3.72 µM (active) | 
CC1CCC(C(=O)N(c2cc(C#CC(C)(C)C)sc2C(=O)O)C2CCC(O)CC2)CC1 (stereo not given) | 26.4 µM (active) | 
COc1cc(O)c2c(c1)C(=O)c1cc(C)cc(O)c1C2=O |  | 115% [at 23.2 µM]
C[C@]12CC[C@@H]3c4ccc(O)cc4C[C@@H](CCCCCCCCCS(=O)CCCC(F)(F)C(F)(F)F)[C@H]3[C@H]1CC[C@H]2O (stereo not given in full) | 14.8 µM (active) | 
COc1ccc(-c2coc3cc(O)ccc3c2=O)cc1 |  | 126%
CC#CCn1c(N2CCC[C@@H](N)C2)nc2c1c(=O)n(Cc1nc(C)c3ccccc3n1)c(=O)n2C | 26.4 µM (active) | 
Nc1nc(F)nc2c1ncn2[C@@H]1O[C@H](COP(=O)(O)O)[C@@H](O)[C@H]1O | 14.8 µM (active) | 
CC(=Cc1ccccc1)C=C1SC(=S)N(CC(=O)O)C1=O |  | 123%
O=C1C[C@@H](c2ccc(O)cc2)Oc2cc(O)cc(O)c21 |  | 121%
CCOC(=O)O[C@]1(C(=O)OCCl)CC[C@@H]2[C@H]3CCC4=CC(=O)C=C[C@]4(C)[C@@H]3[C@@H](O)C[C@@]21C |  | 99.6%
C[C@H](NC(=O)C(=O)Nc1ccccc1C(C)(C)C)C(=O)N[C@@H](CC(=O)O)C(=O)COc1c(F)c(F)cc(F)c1F |  | 108%
CO[C@H]1C=CC=C(C)C(=O)NC2=CC(=O)C(NCCN(C)C)=C(C[C@@H](C)C[C@H](OC)[C@@H](O)[C@@H](C)C=C(C)[C@@H]1OC(N)=O)C2=O | 0.235 µM (active) | 
CCc1ccc(C=C2SC(=S)NC2=O)cc1 |  | 102%
COc1cc2ncnc(-n3nc(-c4ccccn4)nc3N)c2cc1OC | 18.7 µM (active) | 
COc1ccc(-c2coc3cc(O)cc(O)c3c2=O)cc1 |  | 96.5%
NC(=O)[C@@H](CCC(F)(F)F)N(Cc1ccc(-c2ncon2)cc1F)S(=O)(=O)c1ccc(Cl)cc1 | 18.7 µM (active) | 
Cn1cc(C=C2C(=O)Nc3cccnc32)c2ccccc21 |  | 100%
CC[C@]1(O)C[C@@H]2CN(CCc3c([nH]c4ccccc34)[C@@](C(=O)OC)(c3cc4c(cc3OC)N(C=O)[C@@H]3C45CCN4CC=C[C@](CC)([C@H]45)[C@@H](OC(C)=O)[C@]3(O)C(=O)OC)C2)C1 (stereo not given in full) | 20.9 µM (active) | 
CCC(CC)[C@H](NC(C)=O)[C@@H]1[C@H](O)[C@@H](C(=O)O)C[C@@H]1N=C(N)N |  | 118%

SMILES | Potency | viability (% of DMSO)
CC(=O)Nc1ccc([C@H](C)C(=O)Nc2ncc(C(C)C)s2)cc1 | 2.96 µM (active) | 
CC(C)=CC[C@@H](O)C1=CC(=O)c2c(O)ccc(O)c2C1=O | 2.35 µM (active) | 
O=C(Nc1cc(Cl)cc2c1[nH]c1cnccc12)c1cccnc1 | 23.5 µM (active) | 
O=c1cc(N2CCOCC2)oc2c(-c3cccc4c3sc3ccccc34)cccc12 | 10.5 µM (active) | 
C[N+]1(C)[C@@H]2CC(OC(=O)[C@H](CO)c3ccccc3)C[C@H]1[C@H]1O[C@@H]12 (stereo not given in full) |  | 116%
CC=C(C)C(=O)O[C@H]1C(C)=C[C@]23C(=O)[C@@H](C=C(CO)[C@@H](O)[C@]12O)[C@H]1[C@@H](C[C@H]3C)C1(C)C | 8.33 µM (active) | 
CC(=NNC(=S)N1CCC1)c1ccccn1 | 0.0053 µM (active) | 
Cc1ccn(-c2ccc(-c3ncco3)cc2)c(=O)c1-c1ccc2nc(N)ncc2c1 | 16.6 µM (active) | 
COc1cc2nc(-c3ccc(N4CCN(C)CC4)cc3)nc(NCCN3CCOCC3)c2cc1OC | 0.132 µM (active) | 
CC(C)C(=O)Oc1ccc(CO)cc1[C@H](CCN(C(C)C)C(C)C)c1ccccc1 |  | 95%
O=c1cc(-c2ccc(O)cc2)oc2cc(O)cc(O)c12 | 20.9 µM (active) | 
C[N+](C)(C)CC(=O)O |  | 113%
CCCCCN(C)CCC(O)(P(=O)(O)O)P(=O)(O)O |  | 126%
C=C1C(=O)[C@@]23C(CC[C@@H]1[C@H]2O)[C@@]12CO[C@]3(O)[C@@H](O)[C@@H]1C(C)(C)CC[C@@H]2O (stereo not given in full) | 6.62 µM (active) | 
COc1ccc2c3c1OC1C[C@@H](O)C=C[C@@]31CCN(C)C2 (stereo not given in full) | 20.9 µM (active) | 
Cc1cc(OCCCc2c(C(=O)O)n(Cc3cccnc3)c3c(-c4c(COc5ccc(N6CCN([S+](C)(=O)[O-])CC6)cc5)nn(C)c4C)cccc23)cc(C)c1Cl | 20.9 µM (active) | 
CC(C)(Cc1ccc2ccccc2c1)NC[C@@H](O)COc1cccc(Cl)c1C#N | 16.6 µM (active) | 
C[C@]12CCC3c4ccc(O)cc4CCC3C1CCC2=O (stereo not given in full) | 14.8 µM (active) | 
CO[C@H]1C=CO[C@@]2(C)Oc3c(C)c(O)c4c(O)c(c5c(c4c3C2=O)NC2(CCN(CC(C)C)CC2)N=5)=NC(=O)C(C)=CC=C[C@H](C)[C@H](O)[C@@H](C)[C@@H](O)[C@@H](C)[C@H](OC(C)=O)[C@H]1C |  | 104%
O=C(NCc1ccncc1)C12C[C@H]3C[C@@H](C1)CC(c1ccc(Cl)cc1)(C3)C2 | 26.4 µM (active) | 

Source: PubChem BioAssay (NCATS)
